The list is not random: actives were taken first. Their share in the collection is about 1.4%.
AID504770 – growth inhibitors of E. coli YBA685 in a screen for V. cholerae RctB (chromosome II replication) inhibitors | E. coli YBA685 rctB-dependent plasmid, OD600 growth, 3 h; active compounds read low | hit rate 0.27% among 130,000 | AID 504770 | z-score (concentration not given with the values); in the data active = z-score below about -2, passing the limit was not always enough
MenB inh – blocks the Mycobacterium tuberculosis MenB enzyme; P9WNP5; MenB enzyme assay, absorbance read-out; inhibition, % (no concentration beside the values); hit rate 0.43% among 100,000; AID 540299; in the data active = inhibition above about 21%, passing the limit was not always enough
Polio RdRp inh – poliovirus RNA polymerase inhibition; poliovirus polymerase elongation, fluorescence polarization; active compounds read low; hit rate 0.66% among 150,000; % elongation, % (compound at 16.7 µg/mL); P03300; in the data active = % elongation below about 90%
MbtI inh – inhibitors of Mycobacterium tuberculosis siderophore enzyme MbtI; inhibition, % (no concentration beside the values); purified MbtI enzyme, fluorescence intensity read-out; AID 493033; P9WFX0; hit rate 0.89% among 100,000; in the data active = inhibition mostly above about 56%, no sharp cut-off; inactive = mostly below about 77%
Target sequence (P9WFX0 whole entry, looked up): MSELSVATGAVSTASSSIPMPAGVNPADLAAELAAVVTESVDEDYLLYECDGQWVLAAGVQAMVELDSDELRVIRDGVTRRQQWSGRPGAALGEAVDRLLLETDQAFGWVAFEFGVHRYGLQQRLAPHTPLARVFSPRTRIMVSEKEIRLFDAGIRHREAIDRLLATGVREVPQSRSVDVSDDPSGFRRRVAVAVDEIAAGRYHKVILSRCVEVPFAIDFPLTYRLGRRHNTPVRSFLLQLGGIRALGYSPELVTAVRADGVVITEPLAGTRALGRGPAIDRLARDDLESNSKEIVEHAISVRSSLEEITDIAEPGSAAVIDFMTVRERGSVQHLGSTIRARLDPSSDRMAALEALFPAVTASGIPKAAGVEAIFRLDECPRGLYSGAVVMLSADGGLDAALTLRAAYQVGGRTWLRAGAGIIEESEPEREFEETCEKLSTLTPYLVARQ
The depositor's hits bear a star; ! = a repeat was not active.

How did CNc1c(C(=O)c2ccc(F)cc2)sc(N)c1C#N do in these assays?
AID504770: 0.95; MenB inh: -32.7; Polio RdRp inh: 102.0; MbtI inh: 13.4

How did O=C(OCC1CCNCC1)c1ccc2c(c1)OCO2 do in these assays?
AID504770: -0.15; MenB inh: 2.6; Polio RdRp inh: 103.0; MbtI inh: 35.6

Results for N#CCn1ccn(-c2ccc(F)c(Cl)c2)c(=O)c1=O ?
AID504770: -1.25; MenB inh: -13.1; Polio RdRp inh: 103.0; MbtI inh: -9.4

How did CCCCCCCc1c(COC)[nH]c(=S)[nH]c1=O do in these assays?
AID504770: -0.5; MenB inh: -30.6; Polio RdRp inh: 102.0; MbtI inh: 55.4*

What do the screens show for `CCN1CCCC1CNC(=O)Nc1cn(CC(C)C)c(=O)c2ccccc12` (stereo unspecified)?
AID504770: -0.3; MenB inh: -9.8; Polio RdRp inh: 100.0; MbtI inh: -27.9

How did O=c1[nH]c(CSC2=NCCS2)nc2ccccc12 do in these assays?
AID504770: -1.05; MenB inh: -67.5; Polio RdRp inh: 107.0; MbtI inh: 8.9

How did O=C(O)CSC1=NCCCN1 do in these assays?
AID504770: 0.35; MenB inh: 1.5; Polio RdRp inh: 99.0; MbtI inh: 3.2

Results for Cc1cc(C)c2c(C(C)(C)C)nn(-c3ccc(C(=O)O)cc3)c2n1 ?
AID504770: 1.7; MenB inh: -2.7; Polio RdRp inh: 100.0; MbtI inh: -21.2

How did COCCNC(=S)N1c2ccccc2CC1C (stereo unspecified) do in these assays?
AID504770: -1.2; MenB inh: -33.2; Polio RdRp inh: 84.0*; MbtI inh: 63.7*

What do the screens show for `Clc1nc2ccc3nsnc3c2nc1Cl`?
AID504770: -0.05; MenB inh: 11.1; Polio RdRp inh: 42.0*; MbtI inh: 88.1

How did CCOc1ccc(CNC(=O)C2CCCN(S(=O)(=O)N3CCOCC3)C2)cc1 (stereo unspecified) do in these assays?
AID504770: 1.8; MenB inh: 9.0; Polio RdRp inh: 102.0; MbtI inh: 0.4

Results for CCN(CC)C(=O)CSc1n[nH]c(=S)s1 ?
AID504770: 0.8; MenB inh: -10.0; Polio RdRp inh: 104.0; MbtI inh: 91.2*

How did CC(C)(C)n1nnnc1C(c1ccc2ncccc2c1)N1CCOCC1 (stereo unspecified) do in these assays?
AID504770: -0.75; MenB inh: -32.7; Polio RdRp inh: 104.0; MbtI inh: 2.7

Results for COc1cccc(COCC(O)CN2CCC(C(N)=O)CC2)c1 (stereo unspecified) ?
AID504770: -0.6; MenB inh: -8.7; Polio RdRp inh: 101.0; MbtI inh: 99.1*

Results for NC(=O)/C=C/C(=O)Nc1ccc2c(c1)OCO2 ?
AID504770: -1.3; MenB inh: -0.3; Polio RdRp inh: 101.0; MbtI inh: 101.3*

What do the screens show for `O=C(O)Cc1nc2ccccc2[nH]1`?
AID504770: -0.75; MenB inh: -2.7; Polio RdRp inh: 104.0; MbtI inh: -8.4

What do the screens show for `COc1ccc(C(=O)Nc2ccccc2C(=O)NC(C(=O)NCc2ccco2)C(C)C)cc1` (stereo unspecified)?
AID504770: 0; MenB inh: 30.3*; Polio RdRp inh: 101.0; MbtI inh: -36.2

Results for Cc1cc(C)n(C(=O)c2cccs2)n1 ?
AID504770: 0.4; MenB inh: 4.6; Polio RdRp inh: 103.0; MbtI inh: 0.8

Results for O=C(O)c1nccnc1C(=O)Nc1ccc(N2CCOCC2)cc1 ?
AID504770: 1.45; MenB inh: -10.2; Polio RdRp inh: 101.0; MbtI inh: 5.3

How did Fc1ccccc1-c1nnc2ccc(C(F)(F)F)cn12 do in these assays?
AID504770: 0.95; MenB inh: 13.7; Polio RdRp inh: 16.0*

How did Cc1sc2nc(CCl)[nH]c(=O)c2c1-c1ccccc1 do in these assays?
AID504770: 0.5; Polio RdRp inh: 89.0*; MbtI inh: 81.5*

Results for Cc1ccc(NC(=O)Nc2cn(C)c(=O)c3ccccc23)c(Cl)c1 ?
Polio RdRp inh: 80.0*

Results for CCNC(=O)CSc1nnc(-c2cc(OC)c(OC)c(OC)c2)o1 ?
AID504770: -6.1*; MenB inh: -0.5; Polio RdRp inh: 105.0; MbtI inh: 0.1

What do the screens show for `CCOC(=O)c1c(-c2ccc(C)cc2)csc1NC(=O)c1cc(-c2ccc(C)c(F)c2)on1`?
Polio RdRp inh: 111.0

What do the screens show for `COc1ccc(CCC(O)C2(O)CCCCC2)cc1` (stereo unspecified)?
AID504770: 1.8; MenB inh: -18.5; Polio RdRp inh: 101.0

Results for Clc1ccc(Cl)c(-c2nn3c(Cn4nnc5ccccc54)nnc3s2)c1 ?
AID504770: 1.35; MenB inh: -96.0; Polio RdRp inh: 102.0; MbtI inh: 93.0*

What do the screens show for `NNc1nnc(-c2ccccc2)c(-c2ccccc2)n1`?
AID504770: 3; MenB inh: -40.5; Polio RdRp inh: 100.0; MbtI inh: 72.9*

What do the screens show for `CCn1c(-c2nonc2NC(C)=O)n[nH]c1=S`?
AID504770: 0.7; MenB inh: -6.3; Polio RdRp inh: 102.0; MbtI inh: 65.3*

How did C=CCSc1nnc(NC(=O)c2oc3ccccc3c2C)s1 do in these assays?
AID504770: -0.15; MenB inh: 7.7; Polio RdRp inh: 106.0; MbtI inh: 6.2

Results for Nc1n[nH]c(C2CCCCC2)n1 ?
AID504770: 0.05; MenB inh: -54.5; Polio RdRp inh: 101.0; MbtI inh: -1.8

What do the screens show for `CCCC12CN3CC(C)(CN(C1)C31CCN(Cc3ccccc3)CC1)C2=O`?
AID504770: 0.5; MenB inh: 13.5; Polio RdRp inh: 102.0; MbtI inh: -16.6

How did O=C(NCc1ccccc1)/C(=C\c1ccccc1)NC(=O)c1ccccc1 do in these assays?
AID504770: -0.1; MenB inh: -13.3; Polio RdRp inh: 104.0; MbtI inh: -7.6

Results for C=CCSc1nnc(NC(=O)NC2CCCCC2)s1 ?
AID504770: -2.8*; MenB inh: -17.4; Polio RdRp inh: 105.0; MbtI inh: -10.0

Results for O=c1[nH]c2cc(Br)cnc2[nH]1 ?
AID504770: 1.1; MenB inh: -19.5; Polio RdRp inh: 66.0*; MbtI inh: 0.9

How did CCCc1ccc(OCC(=O)Nc2sc3c(c2C(=O)OC)CCCCC3)cc1 do in these assays?
Polio RdRp inh: 85.0*

What do the screens show for `Cc1ccccc1NC(=O)c1sc(N)c(C(N)=O)c1C`?
AID504770: -1.15; MenB inh: -18.8; Polio RdRp inh: 97.0; MbtI inh: 87.2*

Results for NC(=O)c1ccccc1NCC(=O)c1ccc(Cl)cc1 ?
AID504770: -2.25*

How did Cc1cccc(C(=O)c2c(N3CCOCC3)[nH]c(=O)c3ccccc23)c1 do in these assays?
AID504770: -1.35; MenB inh: -25.3; Polio RdRp inh: 68.0*; MbtI inh: 0.3

How did COc1ccccc1N1CCN(C(=O)c2nc(-n3nc(C)cc3C)ccc2Cl)CC1 do in these assays?
AID504770: -0.85; MenB inh: -18.6; Polio RdRp inh: 100.0; MbtI inh: -6.8

How did Cc1sc2nc(CC#N)[nH]c(=O)c2c1C do in these assays?
AID504770: -0.4; Polio RdRp inh: 107.0; MbtI inh: 3.1

What do the screens show for `CN(C)C(=S)Nc1ccc2c(c1)OCO2`?
AID504770: 1.6; MenB inh: -38.2; Polio RdRp inh: 102.0; MbtI inh: 92.2*

What do the screens show for `CSc1ncc2c(n1)-c1ccccc1N(Cc1ccccc1)S2(=O)=O`?
Polio RdRp inh: -15.0*
